GDH-TPI counter – counter-screen for M. tuberculosis FBA inhibitors: GDH-TPI coupled enzymes. GDH-TPI coupled enzyme counterscreen, NADH absorbance. inhibition, % at 4.8 µM. hit rate 1.2% among 360,000. AID 588335; in the data active means inhibition above about 30%;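 further: 0% = DMSO wells and 100% = wells lacking the enzyme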
Mtb UGM inh – Mtb UDP-galactopyranose mutase inhibition | purified UGM, fluorescence polarization probe displacement | inhibition, % at 10 µM | hit rate 0.06% among 320,000; in the data active means inhibition above about 10%, passing the limit was not always enough
Rv3671c protease – Rv3671c (M. tuberculosis) protease inhibition; P9WHR9; inhibition, % at 5.96 µM; hit rate 0.048% among 320,000; AID 2606; in the data active means inhibition above about 38%;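 further: extracellular domain of Rv3671c used as enzyme; 0% = enzyme with DMSO and 100% = no enzyme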
Target sequence (P9WHR9 whole entry, looked up, the tested form may be a part): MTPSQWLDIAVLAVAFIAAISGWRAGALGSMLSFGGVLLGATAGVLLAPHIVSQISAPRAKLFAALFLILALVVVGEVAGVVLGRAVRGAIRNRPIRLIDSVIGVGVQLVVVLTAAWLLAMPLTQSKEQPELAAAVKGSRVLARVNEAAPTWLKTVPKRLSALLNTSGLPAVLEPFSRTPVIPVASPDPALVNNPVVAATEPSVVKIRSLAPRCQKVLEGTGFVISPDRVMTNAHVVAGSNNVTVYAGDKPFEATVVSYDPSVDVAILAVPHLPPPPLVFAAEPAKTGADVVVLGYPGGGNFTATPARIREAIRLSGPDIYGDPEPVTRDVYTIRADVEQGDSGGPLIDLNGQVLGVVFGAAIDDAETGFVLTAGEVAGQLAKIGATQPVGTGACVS
RecA intein inh – blocks M. tuberculosis RecA intein splicing | AID 2221 | inhibition, % (test concentration not listed) | hit rate 0.75% among 290,000 | P9WHJ3 | cell-free RecA intein splicing, fluorescence; in the data active means inhibition above about 30%;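 further: 0% = vehicle wells and 100% = reference inhibitor control wells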
Mtb FBA inh – inhibits M. tuberculosis FBA enzyme; inhibition, % at 1 µM; hit rate 2.3% among 360,000; AID 588726; purified M. tuberculosis FBA, fluorescence read-out; P9WQA3; in the data active means inhibition above about 27%;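 further: 0% = vehicle and 100% = reference inhibitor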
Mtb betalactam – beta-lactam sensitization of Mtb H37Rv | hit rate 0.27% among 330,000 | inhibition, % at 25 µM | M. tuberculosis H37Rv growth with meropenem, percent inhibition; call rule not given here;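 further: growth measured after seven days incubation then overnight dye step; 0% = bacteria only wells and 100% = bacteria with antibiotic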
* = called active by the depositor; . = no result given; + = active, no number. Rows were chosen to be rich in hits. Some 4% of all compounds tested hit in one or more screens of this group.

SMILES	GDH-TPI counter	Mtb UGM inh	Rv3671c protease	RecA intein inh	Mtb FBA inh	Mtb betalactam
CCOC(=O)Cn1nc(NC(=O)c2ccc(C(=O)OC)cc2)cc1C	-3	-2	6	-1	1	1
CCOC(=O)C(NC(=O)c1ccccc1)=C1C=C(C)OC(C)=C1	42*	-1	4	-2	-3	42
Cc1cc(C(=O)N/N=C/c2c(C)[nH]c3ccccc23)n[nH]1	56*	4	0	1	-1	5
CC(=O)Nc1cccc(-c2csc(N)n2)c1	1	-2	-2	-3	5	2
COc1ccc(C(=O)Nc2nnc(S(=O)(=O)N3CCCCCC3)s2)cc1OC	47*	1	-12	0	4	7
COc1ccc(/C=N/Nc2cc(C)nc(N3CCOCC3)n2)cc1	33*	-4	2	-1	0	5
COc1ccc(/C=C/C(=O)Nc2ccc(-n3nncc3-c3ccc(OC)c(OC)c3)cc2)cc1OC	36*	4	-224	5	-3	-2
C/C(=N\NC(=O)c1ccc(NS(=O)(=O)c2cccs2)cc1)c1ccncc1	32*	1	-1	-1	1	3
CSc1ccc(Cl)c(C(=O)Nc2cc(S(=O)(=O)N3CCOCC3)ccc2N2CCOCC2)c1	9	0	2	.	4	2
C/C(=N\Nc1nc2ccccc2[nH]1)c1ccc2c(c1)OCO2	31*	1	5	5	2	-4
CC(=O)Nc1cccc(-c2cc(C)c3cc4c(cc3n2)OCO4)c1	32*	.	.	-1	14	.
Cc1cc(=O)oc2c3c(cc(OCC(=O)N[C@@H](Cc4ccccc4)C(=O)O)c12)OC(C)(C)CC3	22	0	4	0	+	0
O=C(NCCC1=CCCCC1)c1ccc(Cl)cc1	.	0	-7	2	.	-13
COc1ccc(OC)c(N(CC(=O)N2CCN(Cc3ccccc3)CC2)S(C)(=O)=O)c1	-4	0	8	2	-2	-12
Cc1cc(NC(=O)/C(C#N)=C/c2ccco2)n(-c2ccccc2)n1	27	0	-10	5	-2	-1
O=c1c2ccccc2sc2ccccc12	-5	.	.	.	23	.
Cc1cc(-c2n[nH]c(=S)o2)c(C)n1-c1ccccc1	.	-1	-2	-1	.	16
O=C1CCN(Cc2ccc(O)cc2)CCN1CCO	34*	0	-8	-3	1	-12
O=C(CN1C(=O)/C(=C\c2ccccc2Cl)Oc2ccccc21)NCc1cccnc1	6	-1	-13	-100	13	2
COC(=O)Nc1ccc(SCC(=O)c2cccc([N+](=O)[O-])c2)cc1	4	0	-2	4	1	5
CC(C)(C)c1cc[n+](-c2[nH]c(=O)sc2/C=N/NC([S-])=Nc2ccccc2)cc1	37*	18*	9	-6	-8	2
CCOC(=O)CSc1nc(N)cc(=O)[nH]1	14	-3	-8	-10	5	-17
C[C@H](CO)N1C[C@H](C)[C@@H](CN(C)C(=O)Nc2ccc3c(c2)OCO3)Oc2ccc(NS(=O)(=O)c3ccc(F)cc3)cc2C1=O	3	.	-1	.	1	7
O=[N+]([O-])c1ccc(-c2nc3ccc([N+](=O)[O-])cc3[nH]2)cc1	31*	1	3	8	1	-7
CCCCCCN1C[C@H](O)[C@@H](n2cc(C3CC3)nn2)C[C@@H]1c1ccc(C)cc1	1	.	.	.	-1	.
SMILES	GDH-TPI counter	Mtb UGM inh	Rv3671c protease	RecA intein inh	Mtb FBA inh	Mtb betalactam
O=P(O)(O)c1cc(-c2ccccc2)oc1-c1ccccc1	37*	1	6	0	164*	-9
CC1(C)CC(=O)c2sc(N3CCCCC3)nc2C1	42*	-1	2	-3	-1	-6
Cc1cn(C2CCCCO2)c(=O)[nH]c1=O (stereo unspecified)	7	.	.	.	-2	.
COc1ccccc1N1CCN(CC(=O)Nc2nc(C)c(C(=O)N(C)C)s2)CC1	7	0	5	-1	0	1
Cc1nc2ccc(-c3nc4ccc(N)cc4[nH]3)cc2[nH]1	4	1	16	4	+	-1
COc1ccc(NC(=O)C2CCN(S(=O)(=O)c3c(C)noc3/C=C/N(C)C)CC2)cc1	37*	-3	-28	-3	-5	-4
CC(C)(OC1OC(CO)C(O)C(O)C1O)[C@H]1Oc2ccc3ccc(=O)oc3c2[C@H]1O (stereo partly specified)	28	-2	3	1	117*	-13
COC(=O)C1CCN(C(=O)C2CCN(C(=O)[C@@H](NS(=O)(=O)c3ccc(C)cc3)C(C)C)CC2)CC1	3	-1	9	.	3	-8
O=C(NCC1CCCO1)C(=O)N/N=C\c1ccc2c(c1)OCO2 (stereo unspecified)	34*	2	.	-2	1	-2
CCCn1c(=O)[nH]c(=O)c2c1nc(-c1ccc(C#N)cc1)n2CCOC	-2	1	4	-3	+	-8
COCCNC(=S)N/N=C(\C)c1ccc(Cl)s1	45*	2	11	1	1	94
CCn1c(=S)sc2c(=O)n(-c3ccccc3)c(=S)[nH]c21	35*	0	3	1	0	9
COC(=O)c1ccc(-c2ccc(/C=N/N3C(=O)C4C5C=CC(C6CC56)C4C3=O)o2)cc1 (stereo unspecified)	34*	0	-13	1	4	28
NC(=O)c1cccc(-c2ccnc3c2CC(C(=O)NCc2ccccc2)O3)c1 (stereo unspecified)	4	.	.	.	5	.
Oc1cc(O)cc(-c2cc3ccc(O)cc3o2)c1	0	-1	5	-5	177*	-12
CC1=C(/C=C/C(C)=C/C=C/C(C)=C/C(=O)Nc2ccc(O)cc2)C(C)(C)CCC1	35*	2	11	.	-3	100
CCOc1ccc(CCNC(=O)COC(=O)c2cccnc2SC)cc1OCC	8	2	-1	-2	4	-6
COCCCn1c(C(=O)Nc2ccc3c(c2)OCO3)cc2c(=O)n3ccccc3nc21	4	2	-7	-53	-2	1
CNc1cncc(-c2cccc(NS(C)(=O)=O)c2)n1	19	.	.	.	168*	.
CC(C)(C)OC(=O)NCC(=O)Oc1cc2oc(=O)cc(-c3ccccc3)c2cc1Cl	13	1	-4	-138	26	-10
CCN(C(=O)COC(=O)/C=C/c1ccco1)C1CCCCC1	10	5	6	.	3	-1
Cc1nc(NCCc2ccc(S(N)(=O)=O)cc2)c2c(C)c(C)sc2n1	-1	0	11	1	-4	-10
COc1ccc(CCn2c(=N)c(S(=O)(=O)c3ccc(C)cc3)cc3c(=O)n4ccccc4nc32)cc1	6	21*	1	-14	6	8
Cc1c(CC(=O)NCC(=O)N[C@H](Cc2ccccc2)C(=O)O)c(=O)oc2cc(O)ccc12	28	0	2	-74	.	-8
O=C(N/N=C\c1ccc[nH]1)c1cncc(Br)c1	26	-1	8	-1	4	98
